MOR-DOR inv ag: inverse agonists of human mu-delta opioid receptor heterodimerization | hit rate 0.21% among 340,000 | cell-based MOR-DOR heterodimer luminescence, inverse agonism | inhibition, % at 9.3 µM; in the data active means inhibition above about 22%, passing the limit was not always enough;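 further: 0% = cells with DMSO and 100% = wells without cells with DMSO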
Target sequence (P35372 whole entry, looked up): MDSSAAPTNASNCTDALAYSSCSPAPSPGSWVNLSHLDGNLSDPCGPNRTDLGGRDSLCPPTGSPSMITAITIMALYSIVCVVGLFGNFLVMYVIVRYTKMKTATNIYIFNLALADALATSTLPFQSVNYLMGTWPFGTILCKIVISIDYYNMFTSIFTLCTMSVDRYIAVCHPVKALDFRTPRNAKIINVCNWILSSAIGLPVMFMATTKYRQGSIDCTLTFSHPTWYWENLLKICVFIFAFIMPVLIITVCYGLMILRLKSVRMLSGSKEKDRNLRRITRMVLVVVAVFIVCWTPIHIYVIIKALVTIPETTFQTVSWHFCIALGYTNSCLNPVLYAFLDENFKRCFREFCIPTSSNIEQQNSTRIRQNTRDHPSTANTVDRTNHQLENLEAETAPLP
Target sequence (P41143 whole entry, looked up): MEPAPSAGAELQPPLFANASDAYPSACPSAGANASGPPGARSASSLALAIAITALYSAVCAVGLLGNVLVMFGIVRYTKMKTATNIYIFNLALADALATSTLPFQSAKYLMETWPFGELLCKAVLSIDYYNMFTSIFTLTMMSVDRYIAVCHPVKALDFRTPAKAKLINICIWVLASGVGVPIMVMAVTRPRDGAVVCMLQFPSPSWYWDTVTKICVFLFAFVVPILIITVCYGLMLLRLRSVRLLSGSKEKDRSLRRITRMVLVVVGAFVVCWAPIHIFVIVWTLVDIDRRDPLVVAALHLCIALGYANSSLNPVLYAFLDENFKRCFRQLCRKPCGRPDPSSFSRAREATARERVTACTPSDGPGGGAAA
HTR5A ag: counter-screen for OPRM1-OPRD1 agonists: human HTR5A agonism. P47898. activation, % at 9.3 µM. AID 504692. HTR5A agonist assay, luminescence, cell-based. hit rate 0.61% among 340,000; in the data active means activation mostly above about 9.5%, no sharp cut-off; inactive means mostly below about 7.6%;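 further: 0% = cells with vehicle only and 100% = reference agonist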
NALP1 yeast inh: blocks the NALP1 inflammasome reconstituted in yeast. AID 2071. S. cerevisiae NALP1/ASC/caspase-1 growth, X-gal OD620, 72 h. hit rate 0.61% among 280,000. inhibition, % at 10 µM; in the data active means inhibition mostly above about 24%, no sharp cut-off; inactive means mostly below about 32%
PolyA inh: blocks polyadenylation in yeast reporter cells; S. cerevisiae SKY197-pL101 polyadenylation reporter, beta-gal luminescence; efflux-impaired pdr1/pdr3 knockout yeast; score 100 = 6 SD above DMSO; activity score, % at 12 µM; hit rate 0.02% among 300,000; AID 1875;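 active means lowest replicate activity score at least 50, where 100 means six control SD above control mean; inconclusive means lowest score under 50 but half or more replicates reach 50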;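 further: yeast exposed to compound for 9 h at 30 °C; higher score means more reporter readthrough which indicates perturbed polyadenylation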
HTR5A inv ctr: inverse agonist of human HTR5A in OPRM1-OPRD1 counter-screen; P47898; HTR5A cell line, luminescence, inverse agonism; inhibition, % at 9.3 µM; hit rate 0.083% among 340,000; AID 504634; in the data active means inhibition mostly above about 23%, no sharp cut-off; inactive means mostly below about 18%;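 further: 0% = cells with DMSO and 100% = no-cell wells with DMSO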
OPRM1-OPRD1 ag: OPRM1-OPRD1 heterodimerization agonism | AID 504326 | cells, luminescence | P35372+P41143 | hit rate 0.3% among 340,000 | activation, % at 9.3 µM; in the data active means activation above about 18%;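 further: 0% = vehicle-treated cells and 100% = reference agonist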
* marks the source's active call; other numbers are inactive results; ? = inconclusive; · = no result given. This is a sample that favours compounds with a hit; in the whole collection about 1.6% have one here.

SMILES | MOR-DOR inv ag | HTR5A ag | NALP1 yeast inh | PolyA inh | HTR5A inv ctr | OPRM1-OPRD1 ag
Cc1cc(C)cc(OCC(=O)OCC(=O)c2c(N)n(C)c(=O)n(C)c2=O)c1 | 14 | -3 | 7 | 9 | 7 | -3
COc1ccc2nc(NCCCNC(=O)c3cc(OC)c(OC)c(OC)c3)c(C#N)cc2c1 | 0 | 14* | 4 | -1 | -4 | 0
Cc1ccc(S(=O)(=O)N2C(=O)CCC2C(=O)NCc2ccco2)cc1 (stereo unspecified) | -4 | -2 | 40* | -5 | -14 | 1
CCCCS(=O)(=O)/C=C\C=C/S(=O)(=O)CCCC | 37* | 3 | 126* | -15 | -7 | -7
COc1ccc(Cl)cc1C(=O)Nc1nc2ccccc2[nH]1 | 1 | -4 | 38* | -41 | 10 | 0
CCOC(=O)C1Oc2ccccc2C(c2cccc3ccccc23)=C1C(=O)OC (stereo unspecified) | 1 | -2 | · | · | 9 | 0
N#Cc1cccc(C(=O)Nc2cc(S(=O)(=O)N3CCOCC3)ccc2N2CCCC2)c1 | 6 | 2 | · | · | -5 | -1
CC1(C(=O)OCC(=O)NCCNC(=O)COC(=O)C2(C)CC2(Cl)Cl)CC1(Cl)Cl (stereo unspecified) | 6 | 12* | 20 | 3 | -24 | -1
O=C(NNS(=O)(=O)c1ccc(F)cc1)c1ccccc1F | 14 | 12* | 2 | -12 | -45 | -3
Cc1ccc(N2C(=O)C3C4C=CC(C4)C3C2=O)cc1 (stereo unspecified) | 3 | 1 | 20 | 1 | 0 | -1
CSc1nc2c(c(=O)n1-c1ccc(C)cc1)SCC2 | 10 | -2 | 28* | 23 | 5 | -2
CCOC(=O)C1CCCN(C2CC(=O)N(c3cccc(C(F)(F)F)c3)C2=O)C1 (stereo unspecified) | 12 | 0 | 59* | 2 | 1 | -2
COC(=O)c1ccc(NC(=S)N2CCN(C)CC2)cc1 | 7 | 13* | 5 | 6 | -36 | -2
Cc1ccc(S(=O)(=O)N2CCN(C(=O)COC(=O)c3oc4ccccc4c3C)CC2)cc1 | 0 | -4 | · | 17 | 9 | 0
Clc1ccc(/C=C/c2nc3ccccc3[nH]2)c(Cl)c1 | -33 | 13* | 4 | -9 | -17 | 7
O=[N+]([O-])c1ccc(/C=N/n2cnc3ccccc32)s1 | -47 | 2 | 54* | -23 | -18 | 9
O=C(NCCc1nc(-c2ccccc2Cl)no1)c1ccccc1 | 9 | 3 | · | -5 | -8 | -2
CC(=O)Nc1cccc(/C(C)=N/NC(=O)c2cccc(S(=O)(=O)N3CCOCC3)c2)c1 | 5 | 0 | -8 | -5 | -24 | -1
O=S(=O)(NCCOc1ccccc1)c1ccc2ccccc2c1 | -30 | 3 | -5 | -4 | -8 | 6
COc1ccc(-c2c(C)[nH]n3c(=O)c(Cc4ccccc4)c(C)nc23)cc1 | -5 | 1 | -2 | -12 | 9 | 1
C=CCn1c(O)c(N=NC(=O)CNC(=O)Cc2ccccc2)c2ccccc21 | 16 | 11* | 2 | -10 | 13 | -3
CCCC(=O)NCc1ccncc1 | · | · | 2 | 9 | · | ·
COc1ccc(OC(C)C(=O)N2CCN(c3ccccn3)CC2)cc1 (stereo unspecified) | -6 | 3 | 8 | 4 | -34 | 1
Cc1c(Cl)cccc1NC(=S)NN | -12 | -3 | -20 | -6 | -2 | 2
CCCCC(SCC(=O)Nc1ccccc1)C(=O)O (stereo unspecified) | 5 | -3 | 9 | 6 | 7 | -1
SMILES | MOR-DOR inv ag | HTR5A ag | NALP1 yeast inh | PolyA inh | HTR5A inv ctr | OPRM1-OPRD1 ag
O=C(NCC(=O)N(c1ccc(F)cc1)C(C(=O)NC1CCCC1)c1cccnc1)c1ccco1 (stereo unspecified) | 7 | 3 | 11 | 3 | -8 | -1
COc1ccc(N(C(=O)CCl)C(C(=O)NCCc2ccccc2)c2cccs2)cc1 (stereo unspecified) | -360 | 55* | 4 | -2 | -66 | 68*
O=C1NCCN/C1=C\C(=O)c1ccc(Cl)cc1 | · | · | 39* | 27 | · | ·
Cc1nc2ccccc2c(=O)n1/N=C/c1cn[nH]c1-c1ccccc1 | · | · | 41* | 9 | · | ·
CCCn1c(=O)c2ccccc2n2c(SCC(=O)c3ccc(F)cc3)nnc12 | · | · | 42* | · | · | ·
CSCC[C@H](N)C(=O)NCC1CCC(C(=O)Nc2ccc3c(c2)OCO3)CC1 (stereo partly specified) | 11 | 2 | 14 | -8 | -25 | -2
CCOC(=O)CNC(=O)CSc1nc(C)cc(C)c1C#N | 13 | 2 | 37* | 1 | -9 | -2
CCC(C)(C)C(=O)Nc1ncc(S(=O)(=O)c2ccc([N+](=O)[O-])cc2)s1 | -55 | 3 | 8 | 17 | -38 | 9
N#Cc1ccccc1OCC(=O)Nc1c(C(=O)C2CC2)oc2ccccc12 | -14 | 14* | 2 | 4 | -41 | 2
O=C(Nc1ccccc1O)c1ccccc1O | 11 | -6 | 15 | 0 | 1 | -2
O=C(COc1ccc(Br)cc1)NCc1ccccn1 | 8 | 0 | 6 | 12 | -6 | -1
CCOC(=O)c1ccccc1NS(=O)(=O)c1ccc(OCC)cc1 | 6 | 1 | 30* | -24 | -3 | -1
CC(C)C(=O)NCCc1c[nH]c2ccccc12 | 11 | 0 | 3 | 1 | -68 | -3
Cc1cnc(CNC(=O)c2ccc3oc(Cc4ccc(Cl)cc4)nc3c2)cn1 | 16 | -3 | 10 | -7 | -11 | -3
O=C(NCCc1ccncc1)Nc1ccccc1 | 13 | 13* | -3 | 2 | -5 | -3
CCCCOC(=O)Nc1nnc(CC)s1 | 9 | 0 | 43* | -1 | 11 | -2
O=C(CSc1nnc(-c2ccccc2)n1-c1ccc(Cl)cc1)N/N=C/c1ccccc1C(=O)O | -5 | 12* | · | -1 | -15 | 1
O=C1C(Cc2ccccc2)Nc2ncnc(N3CCN(c4ccccc4)CC3)c2N1Cc1ccccc1 (stereo unspecified) | -66 | 0 | · | 26 | 9 | 14
O=C(CN1C(=O)C2C3C=CC(C3)C2C1=O)OCC(=O)c1ccc([N+](=O)[O-])cc1 (stereo unspecified) | 15 | -2 | 1 | -7 | 7 | -3
CCCC[N+](CC#Cc1ccccc1)(CCCC)CCCS(=O)(=O)[O-] | 12 | 8 | 8 | -4 | -23 | -2
COc1cc(/C=N/N=C2/C(=O)Nc3ccccc32)cc(OC)c1O | 1 | -5 | 19 | 14 | 33 | 0
CC(=O)NC1C(=O)N(Cc2ccccc2)c2ccc(Br)cc21 (stereo unspecified) | 14 | 0 | · | 2 | -1 | -3
O=C(Nc1cccc(S(=O)(=O)N2CCCCC2)c1)c1ccc(S(=O)(=O)C(F)F)cc1 | -1 | 12* | 11 | 13 | -4 | 0
CCOc1ccc(CCNC(=O)C2CCN(c3nnc(-n4cccc4)s3)CC2)cc1 | -3 | 7 | 42* | ? | -18 | 1

Screening data deposited in PubChem BioAssay by several laboratories.
